# ± gives the standard deviation of the averaged measurements.
# Legend:
# Experiment in all cases: promoter activity interaction Z-score (Lux/OD deviation from empty-vector control); higher = stronger promoter induction by the compound
# [1] = system: E. coli BW25113 acrABp lux reporter
# In short: (§1)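 E. coli BW25113 luxCDABE reporter strains grew at 37°C in 40 µl LB Lennox in 384-well plates, with OD600 and luminescence read every 30 min for 12 h. After integration over 0–8 h for wild type or 1–9 h for deletion strains, wells under 10% of the median growth value were removed. Each score is the Z-transformed residual of growth-normalised luminescence fitted against a control.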
# [2] = system: E. coli BW25113 marRABp lux reporter
# In short: as §1
# [3] = system: E. coli BW25113 micFp lux reporter
# In short: as §1
# [4] = system: E. coli BW25113 ompFp lux reporter
# In short: as §1
# [5] = system: E. coli BW25113 robp lux reporter
# In short: as §1
# [6] = system: E. coli BW25113 soxSp lux reporter
# In short: as §1
# [7] = system: E. coli BW25113 tolCp lux reporter
# In short: as §1
# [8] = 1.9 µg/ml, genetic background: wild type
# [9] = 1.9 µg/ml, genetic background: ΔmarA
# [10] = 1.9 µg/ml, genetic background: Δrob
# [11] = 1.9 µg/ml, genetic background: ΔsoxS
# [12] = 3.7 µg/ml, genetic background: wild type
# [13] = 3.7 µg/ml, genetic background: ΔmarA
# [14] = 3.7 µg/ml, genetic background: Δrob
# [15] = 3.7 µg/ml, genetic background: ΔsoxS
# [16] = 7.4 µg/ml, genetic background: wild type
# [17] = 7.4 µg/ml, genetic background: ΔmarA
# [18] = 7.4 µg/ml, genetic background: Δrob
# [19] = 7.4 µg/ml, genetic background: ΔsoxS
smiles,measurement,setting,value
CCCCCCCCCCCCC[N+](C)(C)Cc1ccccc1 [Benzalkonium],promoter activity interaction Z-score,[1]; [8],-0.513 ± 0.068
same,promoter activity interaction Z-score,[1]; [9],-0.237 ± 0.34
same,promoter activity interaction Z-score,[1]; [10],-0.388 ± 0.4
same,promoter activity interaction Z-score,[1]; [11],0.294 ± 0.89
same,promoter activity interaction Z-score,[1]; [12],-0.16 ± 0.06
same,promoter activity interaction Z-score,[1]; [13],-0.795 ± 0.15
same,promoter activity interaction Z-score,[1]; [14],-0.554 ± 0.18
same,promoter activity interaction Z-score,[1]; [15],0.231 ± 0.94
same,promoter activity interaction Z-score,[1]; [16],-0.426 ± 0.23
same,promoter activity interaction Z-score,[1]; [17],-0.878 ± 0.33
same,promoter activity interaction Z-score,[1]; [18],-0.727 ± 0.24
same,promoter activity interaction Z-score,[1]; [19],0.0433 ± 0.71
same,promoter activity interaction Z-score,[2]; [8],-0.577 ± 0.068
same,promoter activity interaction Z-score,[2]; [9],0.106 ± 0.047
same,promoter activity interaction Z-score,[2]; [10],-0.463 ± 0.11
same,promoter activity interaction Z-score,[2]; [11],-0.158 ± 0.0077
same,promoter activity interaction Z-score,[2]; [12],-0.168 ± 0.0038
same,promoter activity interaction Z-score,[2]; [13],-0.194 ± 0.23
same,promoter activity interaction Z-score,[2]; [14],-0.586 ± 0.14
same,promoter activity interaction Z-score,[2]; [15],-0.214 ± 0.035
same,promoter activity interaction Z-score,[2]; [16],-0.235 ± 0.61
same,promoter activity interaction Z-score,[2]; [17],-0.581 ± 0.057
same,promoter activity interaction Z-score,[2]; [18],-0.529 ± 0.065
same,promoter activity interaction Z-score,[2]; [19],-0.255 ± 0.23
same,promoter activity interaction Z-score,[3]; [8],-0.76 ± 0.023
same,promoter activity interaction Z-score,[3]; [9],0.0652 ± 0.0013
same,promoter activity interaction Z-score,[3]; [10],0.0861 ± 0.12
same,promoter activity interaction Z-score,[3]; [11],0.559 ± 0.1
same,promoter activity interaction Z-score,[3]; [12],-0.0239 ± 0.31
same,promoter activity interaction Z-score,[3]; [13],0.0187 ± 0.025
same,promoter activity interaction Z-score,[3]; [14],-0.0547 ± 0.088
same,promoter activity interaction Z-score,[3]; [15],0.312 ± 0.19
same,promoter activity interaction Z-score,[3]; [16],-0.0221 ± 0.06
same,promoter activity interaction Z-score,[3]; [17],0.112 ± 0.063
same,promoter activity interaction Z-score,[3]; [18],-0.178 ± 0.013
same,promoter activity interaction Z-score,[3]; [19],0.584 ± 0.26
same,promoter activity interaction Z-score,[4]; [8],-0.908 ± 0.23
same,promoter activity interaction Z-score,[4]; [9],-0.356 ± 0.42
same,promoter activity interaction Z-score,[4]; [10],-1.25 ± 0.58
same,promoter activity interaction Z-score,[4]; [11],-0.386 ± 0.51
same,promoter activity interaction Z-score,[4]; [12],-0.513 ± 0.059
same,promoter activity interaction Z-score,[4]; [13],-0.652 ± 0.036
same,promoter activity interaction Z-score,[4]; [14],-1.38 ± 0.51
same,promoter activity interaction Z-score,[4]; [15],-0.498 ± 0.53
same,promoter activity interaction Z-score,[4]; [16],-0.731 ± 0.65
same,promoter activity interaction Z-score,[4]; [17],-1.05 ± 0.44
same,promoter activity interaction Z-score,[4]; [18],-1.75 ± 0.21
same,promoter activity interaction Z-score,[4]; [19],-0.339 ± 0.55
same,promoter activity interaction Z-score,[5]; [8],-1.53 ± 0.13
same,promoter activity interaction Z-score,[5]; [9],-0.233 ± 0.25
same,promoter activity interaction Z-score,[5]; [10],-0.222 ± 1.1
same,promoter activity interaction Z-score,[5]; [11],-0.27 ± 0.21
same,promoter activity interaction Z-score,[5]; [12],-0.668 ± 0.089
same,promoter activity interaction Z-score,[5]; [13],-0.453 ± 0.016
same,promoter activity interaction Z-score,[5]; [14],-0.648 ± 0.67
same,promoter activity interaction Z-score,[5]; [15],-0.627 ± 0.58
same,promoter activity interaction Z-score,[5]; [16],-0.364 ± 0.19
same,promoter activity interaction Z-score,[5]; [17],-0.432 ± 0.13
same,promoter activity interaction Z-score,[5]; [18],-0.777 ± 0.35
same,promoter activity interaction Z-score,[5]; [19],-0.0429 ± 0.032
same,promoter activity interaction Z-score,[6]; [8],-0.311 ± 0.12
same,promoter activity interaction Z-score,[6]; [9],0.435 ± 0.12
same,promoter activity interaction Z-score,[6]; [10],0.153 ± 0.081
same,promoter activity interaction Z-score,[6]; [11],0.8 ± 0.97
same,promoter activity interaction Z-score,[6]; [12],-0.00893 ± 0.087
same,promoter activity interaction Z-score,[6]; [13],0.517 ± 0.017
same,promoter activity interaction Z-score,[6]; [14],-0.0801 ± 0.15
same,promoter activity interaction Z-score,[6]; [15],0.388 ± 0.66
same,promoter activity interaction Z-score,[6]; [16],-0.156 ± 0.16
same,promoter activity interaction Z-score,[6]; [17],0.256 ± 0.12
same,promoter activity interaction Z-score,[6]; [18],-0.261 ± 0.034
same,promoter activity interaction Z-score,[6]; [19],0.23 ± 0.41
same,promoter activity interaction Z-score,[7]; [8],-0.208 ± 0.53
same,promoter activity interaction Z-score,[7]; [9],1.08 ± 0.12
same,promoter activity interaction Z-score,[7]; [10],1.06 ± 0.98
same,promoter activity interaction Z-score,[7]; [11],0.966 ± 0.54
same,promoter activity interaction Z-score,[7]; [12],-0.106 ± 0.92
same,promoter activity interaction Z-score,[7]; [13],1.89 ± 1.1
same,promoter activity interaction Z-score,[7]; [14],-0.289 ± 0.39
same,promoter activity interaction Z-score,[7]; [15],0.246 ± 0.11
same,promoter activity interaction Z-score,[7]; [16],0.0455 ± 1.8
same,promoter activity interaction Z-score,[7]; [17],0.506 ± 0.55
same,promoter activity interaction Z-score,[7]; [18],-0.0996 ± 0.22
same,promoter activity interaction Z-score,[7]; [19],1.32 ± 2
same,promoter activity interaction Z-score,"[7]; 14.9 µg/ml, genetic background: ΔsoxS",1.08 ± 0.5
